According to PubChem BioAssay AID588590 (National Center for Advancing Translational Sciences (NCATS), 2011):
Values joined by “and” are separate entries in the source; they are usually repeats but may differ in a detail not shown here. Equal values may be shown once. In all, about 390,000 compounds went through this assay and about 4,000 (1%) were called active. Another 7% or so got no clear call; they are omitted. Only a selection was taken, and actives are over-represented in it overall. Values without a mark were called inactive. Calls come from the whole dose curve; as a rule, active = well fitted inhibition curve with a large enough effect; inconclusive = small, poorly fitted or top-dose-only effect, or another doubt; inactive = no such curve, though single readings can be large or run the other way.

biological target: DNA polymerase iota (Homo sapiens) (UniProt Q9UNA4); experiment: qHTS for Inhibitors of Polymerase Iota; settings: Pol iota fluorescent replication assay, 10 min; series mostly up to 115 µM; activity, negative = inhibition: at the top concentration
Summary of the method: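 Pol iota at 10 nM preincubated 15 min with compounds at room temperature; reaction started with fluorescent substrate, 50 nM final. Fluorescence read kinetically at 0 and 10 min; buffer-only wells as negative control.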
Potency is the fitted concentration of half-maximal effect.

DNA polymerase iota (Homo sapiens), sequence (Q9UNA4 whole entry, looked up): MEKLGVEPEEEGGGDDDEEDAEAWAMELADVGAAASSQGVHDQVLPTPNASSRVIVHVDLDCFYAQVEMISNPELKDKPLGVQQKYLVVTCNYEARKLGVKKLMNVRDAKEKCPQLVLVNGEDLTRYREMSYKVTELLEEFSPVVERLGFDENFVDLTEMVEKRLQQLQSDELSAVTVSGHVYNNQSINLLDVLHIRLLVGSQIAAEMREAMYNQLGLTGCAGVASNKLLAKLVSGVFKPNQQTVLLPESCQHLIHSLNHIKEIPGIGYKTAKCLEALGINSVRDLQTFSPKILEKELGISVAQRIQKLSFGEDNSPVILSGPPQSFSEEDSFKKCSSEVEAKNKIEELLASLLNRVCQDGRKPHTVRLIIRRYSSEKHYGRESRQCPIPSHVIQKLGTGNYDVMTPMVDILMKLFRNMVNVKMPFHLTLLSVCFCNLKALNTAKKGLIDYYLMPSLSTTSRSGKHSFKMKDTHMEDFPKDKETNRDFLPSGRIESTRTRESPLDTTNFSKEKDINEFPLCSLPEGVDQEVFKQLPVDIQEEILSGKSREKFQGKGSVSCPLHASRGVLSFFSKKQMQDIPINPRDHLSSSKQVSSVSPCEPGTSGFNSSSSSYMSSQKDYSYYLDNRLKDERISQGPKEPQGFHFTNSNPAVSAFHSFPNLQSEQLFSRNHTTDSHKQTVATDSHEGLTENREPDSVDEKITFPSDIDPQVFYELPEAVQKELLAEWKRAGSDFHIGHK

Compound	activity, negative = inhibition	Potency
O=C1CCC[C@@H]2C[C@@]3(C[C@@H]4CCN1[C@H]24)Nc1ccccc1NC3=NCc1ccccc1	114%	–
OC[C@@H]1O[C@H](n2cnc3c(SCc4ccccc4)ncnc32)[C@H](O)[C@H]1O	17.3%	–
CCOc1ccc(-n2nc3ccc(NC(=O)c4ccc(OC)c(Cl)c4)cc3n2)cc1	23.2%	–
Cc1ccc(-n2ncc3c(=O)n(Cc4cccc(C(F)(F)F)c4)cnc32)cc1C	2.4%	–
O=C(O)c1ccc(N/N=C/c2ccc3ncccc3c2)cc1	-5.75%	–
Cc1cc2occ(CC(=O)NNC(=O)c3ccccc3F)c2cc1C	9.31%	–
O=C(CCS(=O)(=O)c1ccc(Br)cc1)NCCc1ccc(Cl)cc1	-25.8%	–
CN(C)c1cccc2ccccc12	14.8%	–
Cc1nnc(SCC(=O)Nc2ccc(S(=O)(=O)Nc3ccc(Cl)nn3)cc2)s1	–	28.2 µM (active)
CCOC(=O)c1c(SCC(=O)Nc2cccc(C)c2C)nc(=O)[nH]c1C	-9.72%	–
Cc1ccc(-c2nc3ccccn3c2Nc2ccc(F)cc2)o1	21.9%	–
O=C1CCCN1C(=O)COc1ccc([N+](=O)[O-])cc1	-4.78%	–
COc1ccc2c(c1)c(=Cc1ccc(N(C)C)cc1)c1cc(-c3ccccc3)[n+](C)n12	–	39.8 µM (active)
Cc1cc(C(=O)Nc2ccc(C)c(S(=O)(=O)N3CCOCC3)c2)c2ccccc2n1	30.7%	–
O=C(Cn1cnc2ccccc2c1=O)NNC(=O)c1ccccc1F	85.9%	–
Cc1ccc(OCC(=O)NCCCNC(=O)c2cccnc2)cc1C	-14.2%	–
COc1ccc(-c2cc(C(=O)NCc3cc(OC)c(OC)c(OC)c3)[nH]n2)cc1	10.4%	–
CCN(CC)C(=O)CSc1nc2ccsc2c(=O)n1Cc1ccccc1Cl	-9.3%	–
CCOC(=O)c1[nH]c(C)c(CCC(=O)N2CCN(c3ccccc3)CC2)c1C	17.9%	–
CC1CCC2(CC1)N=C(c1ccccc1)C(=O)N2CC(=O)Nc1ccc(F)c(Cl)c1 (configuration not stated)	16.3%	–
CS(=O)(=O)c1ccc(C(=O)OCC(=O)NNC(=O)COc2ccc(Cl)cc2)cc1	–	79.4 µM (active)
COc1ccc(CCNC(=O)Cn2c(=O)cc(C(F)(F)F)c3c(C)nn(C)c32)c(OC)c1	-7.16%	–
Cc1cc(C)c2sc(NC(=O)c3ccc(S(=O)(=O)N4CCCC4)cc3)nc2c1	-1.58%	–
O=C(Nc1ccccc1C(F)(F)F)c1nc(S(=O)(=O)Cc2ccccc2F)ncc1Cl	-5.98%	–
CCOc1ccccc1NC(=O)Cc1cccs1	–	44.7 µM (active)

Compound	activity, negative = inhibition	Potency
C(=Nc1ccc(/C=C/c2ccnc3ccccc23)cc1)Nc1ccc(/C=C/c2ccnc3ccccc23)cc1	3.51%	–
CN(CCOc1ccccc1)C(=O)c1cc(-c2ccco2)nc2ccccc12	–	22.4 µM (active)
Brc1nc2ncnc(NCc3ccco3)c2[nH]1	-12.7%	–
COc1ccccc1NC(=O)Cn1cnc2ccc(S(=O)(=O)N3CCC(C)CC3)cc2c1=O	2.42%	–
O=C(O)c1ccc(NN=CC2=C(N3CCOCC3)/C(=C/c3ccccc3)CC2)cc1	–	20 µM (active)
COC(=O)c1scc(-c2ccccc2)c1S(=O)(=O)Nc1ccccc1	2.13%	–
COc1ccc(CNC(=O)Cc2coc3ccc(C(C)C)cc23)cc1	-11.3%	–
COc1ccc(OCC(=O)Nc2cccc(C(=O)OCc3cc(=O)n4nc(C)sc4n3)c2)cc1	–	89.1 µM (active)
O=C(COc1ccc([N+](=O)[O-])cc1)Nc1cccc(C(=O)Nc2ccccc2C(=O)O)c1	4.15%	–
O=C1Nc2ccc([N+](=O)[O-])cc2C1=Nc1cccc(CO)c1	–	7.94 µM (active)
COc1cc2c(cc1OC)C(COc1ccc(F)cc1)N(C(=O)c1ccccc1F)CC2 (configuration not stated)	3.48%	–
O=C(NCCCN1CCN(c2cccc(Cl)c2)CC1)c1nnc(Cc2ccc(F)cc2Cl)o1	8.61%	–
Cc1ccc(Cn2c(CCCNC(=O)C3CCCCC3)nc3ccccc32)cc1	24.5%	–
Cc1ccc(-c2nn(-c3ccccc3)cc2/C=C2\SC(=S)N(CCCCCC(=O)O)C2=O)o1	–	89.1 µM (active)
OC[C@H]1O[C@@H](n2cnc3c(N[C@H]4CC5CCC4C5)ncnc32)[C@H](O)[C@@H]1O (some centres not stated)	-2.71% [at 58.9 µM]	–
c1ccc(-c2cc(-c3nnc4sc(-c5ccccn5)nn34)[nH]n2)cc1	–	25.1 µM (active)
CN1CCN(C(=O)Cn2c(C(F)(F)F)nc3ccccc32)CC1	68.1%	–
Cc1ccc(S(=O)(=O)c2cn(Cc3ccccc3)c3cc(N4CCCC4)c(F)cc3c2=O)c(C)c1	-15.4%	–
O=C(c1cc2ccccc2s1)N1CCN(c2ccccn2)CC1	29.9%	–
CCc1ccc(NC(=O)CN2C(=O)CSC2=O)cc1	-2.66%	–
CCOc1ccc(NC(=O)c2ccc(NC(=O)CN3C(=O)C(=O)N(CC(C)C)C3=O)cc2)cc1	21.4%	–
CCOc1cc(C(=O)NCCc2csc3nc(-c4ccc(C)cc4)nn23)cc(OCC)c1OCC	22.5%	–
O=C(NCCc1ccc(Cl)cc1)c1ccc2c(c1)N(Cc1ccc(F)cc1)C(=O)CS2	-20.5%	–
CCOC(=O)c1sc2nc(CSCC(=O)OCc3ccc(C(=O)OC)o3)[nH]c(=O)c2c1C	23.8%	–
C=CC1=C(C(=O)O)N2C(=O)[C@@H](NC(=O)/C(=N\OCC(=O)O)c3csc(N)n3)[C@H]2SC1	–	50.1 µM (active)

Compound	activity, negative = inhibition	Potency
Cc1ccc(C)c(NC(=S)NNC(=S)Nc2ccc(C(C)C)cc2)c1	-14.7%	–
Cc1ccc(/C=N/NC(=O)c2cc3ccccc3cc2O)o1	–	50.1 µM (active)
CCOc1ccc(NC(=O)COc2ccc(C(=O)N3CCC(C(N)=O)CC3)cc2OC)cc1	24.4%	–
NNc1cccc(C=Cc2ccccc2)cc1=O	–	25.1 µM (active)
COc1ccc(Cl)cc1NC(=O)CCC(=O)c1ccc(C)cc1	23.5%	–
COc1ccc(Cl)cc1-n1c(CCC(=O)O)ccc1-c1ccc(C)cc1	-8.96%	–
COc1ccc(N2C(=O)CC(Nc3ccc(F)cc3)C2=O)c([N+](=O)[O-])c1 (configuration not stated)	135%	–
COc1ccc(CN(C)C(=O)c2cc(-c3ccc(C)cc3C)nc3ccccc23)c(OC)c1OC	33.1%	–
CN1CCN(/[N+]([O-])=N/Oc2ccc([N+](=O)[O-])cc2[N+](=O)[O-])CC1	22.3%	–
CCOc1ccc(C(=O)COC(=O)c2ccc(-n3cnnn3)cc2)cc1	32.9%	–
CCOc1ccc(CCNC(=O)c2csc3c2CCCCC3)cc1	-5.36%	–
CC(C)Oc1ccc(CNC(=O)C2CCN(c3nc4ccccc4n(C)c3=O)CC2)cc1	29.1%	–
Cc1cccc(NC(=O)CSc2nnc(CNC(=O)c3cccc(C)c3)n2-c2ccccc2)c1	-1.81%	–
O=C(Nc1ccc(S(=O)(=O)N2CCC(c3nc4ccccc4s3)CC2)cc1)c1ccccc1F	19.1%	–
CC(=O)Nc1ccc(S(=O)(=O)NC2(C(F)(F)F)C(=O)NC(C)=C2C#N)cc1 (configuration not stated)	–	22.4 µM (active)
Cc1ccccc1NC(=O)Cn1c(=O)n(CCc2ccccc2)c(=O)c2ccccc21	23.8%	–
Cc1sc2nc(CSCC(=O)Nc3c(Cl)cccc3Cl)[nH]c(=O)c2c1C	-1.49%	–
COC(=O)c1ccc2c(c1)N(CC(=O)Nc1ccc(C)c(C)c1)C(=O)c1ccccc1S2	9.94%	–
c1ccc(-n2nnnc2N2CCOCC2)cc1	9.14%	–
CCC(=O)N1CCc2cc(S(=O)(=O)NC(CC(C)C)C(=O)NCCc3cccc(C)c3)ccc21 (configuration not stated)	-4.86%	–
Cc1ccc(-c2nc(=N)sn2Cc2ccccc2)cc1	8.29%	–
CCc1nnc2c3ccccc3nc(N3CCN(c4ccc(C)cc4C)CC3)n12	37.9%	–
O=C(N/N=C/c1cccc(OC(=O)c2ccc([N+](=O)[O-])cc2)c1)c1cccnc1	148%	–
CC(C)CCNC(=O)c1ccc2c(Cl)c3c(nc2c1)CCC3	107%	–
CCOc1ccc(N(CC)S(=O)(=O)N2CCCC(C(=O)NCc3ccc(Cl)cc3)C2)cc1 (configuration not stated)	4.52%	–

Compound	activity, negative = inhibition	Potency
Cc1ccc(/C=N/NC(=O)Cn2nc(C)c(Br)c2C)o1	-3.61%	–
COc1ccc(Cn2c(O)c(/C=C3/C=CC=N3)c(=O)[nH]c2=O)cc1	-9.71%	–
CC(=O)c1ccc(S(=O)(=O)N2CCN(c3nc4c(C)c(C)ccc4cc3C#N)CC2)cc1	-12.5%	–
COc1cccc(NC(=O)N2CCN(C(=O)c3nsc4ccccc34)CC2)c1	36.9%	–
Cc1nn2c3cc(N4CCOCC4)ccc3nc2c2ccccc12	32.7%	–
O=C(NCC(=O)N1CCN(c2ccccc2O)CC1)c1ccc2ccccc2c1	–	89.1 µM (active)
Cc1c(CCO)sc[n+]1CC(=O)c1ccc2ccccc2c1	5.31%	–
COc1c(O)cc2oc(-c3ccc(O)c(O)c3)cc(=O)c2c1O	–	7.94 µM (active)
CCc1ccccc1NC(=O)N1CCC2(CC1)Oc1ccccc1C(=O)N2Cc1ccccc1F	-3.54%	–
COc1cccc(CNC(=O)CN2C(=O)CCc3cc(S(=O)(=O)N4CCOCC4)ccc32)c1	2.67%	–
CCc1nnc(NC(=O)Cc2cccs2)s1	–	11.2 µM (active)
COc1ccc2[nH]c3c(C)c4cc[n+](C)cc4c(C)c3c2c1	–	12.6 µM (active)
Cc1ccc(Cn2c(=O)n(-c3ccc(C)cc3)c(=O)c3c2c2cc(C)ccc2n3C)cc1	1.68%	–
CO/N=C(\C(=O)N[C@@H]1C(=O)N2C(C(=O)O)=C(COC(C)=O)CS[C@H]12)c1csc(N)n1 (stereo in doubt)	–	20 µM (active) and 17.8 µM (active) and 11.2 µM (active)
CC1CCCCN1S(=O)(=O)c1ccc(F)c(C(=O)Nc2ccccc2C(F)(F)F)c1 (configuration not stated)	13.6%	–
COc1ccc(Cc2nnc(NC(=O)Cc3cccs3)s2)cc1	–	4.47 µM (active)
O=C(O)c1cccnc1NC1CCCC1	–	89.1 µM (active)
CCCCCCCNc1ccc(/C=C/c2ccnc3ccccc23)cc1	34.6%	–
Cc1ccc(-c2ccc(CCC(=O)O)n2-c2ccc(C(N)=O)cc2)cc1	3.26%	–
COc1ccc(S(=O)(=O)N(CC(=O)NCc2ccco2)c2ccc(F)cc2)cc1	95%	–
COc1ccc(N=C2SC(C(=O)Nc3ccc(F)cc3)CC(=O)N2C)cc1 (configuration not stated)	95.7%	–
COc1ccc(CNC(=O)CC2Oc3ccc(C)cc3NC2=O)cc1 (configuration not stated)	15.5%	–
